# Measurements reported in PMC7862700, “An all-to-all approach to the identification of sequence-specific readers for epigenetic DNA modifications on cytosine”.
# Legend:
# Experiment in all cases: DAPPL (digital affinity profiling via proximity ligation, sequencing); 10 mM Tris-HCl pH 7.5, 50 mM NaCl, 1 mM DTT, 4% glycerol, room temperature, 30 min; GST-TFs on glutathione beads, 16-mer random dsDNA library, 0.1% formaldehyde crosslink after washing; high values mean tight binding
# FEV = biological target: T1, FEV (Homo sapiens, UniProt Q99581 1-238); settings: protein: recombinant; tags: N-terminal GST; dsDNA, one strand shown
# T1 sequence: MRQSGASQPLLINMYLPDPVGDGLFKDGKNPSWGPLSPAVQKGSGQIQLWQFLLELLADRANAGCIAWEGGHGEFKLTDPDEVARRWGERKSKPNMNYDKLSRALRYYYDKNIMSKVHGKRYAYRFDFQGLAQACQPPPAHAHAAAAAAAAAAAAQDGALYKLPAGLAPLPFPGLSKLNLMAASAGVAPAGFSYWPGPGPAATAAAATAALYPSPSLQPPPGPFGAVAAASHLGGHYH
# Outline: (§1)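 A tag-only sample was pooled with DNA-barcoded human transcription factors that had been expressed in yeast as GST fusions and captured on glutathione beads. The pools were incubated for 30 min at room temperature with 200 nmole of a random double-stranded 16-mer DNA library in Tris/NaCl/DTT/glycerol buffer, then washed, crosslinked with 0.1% formaldehyde, proximity-ligated (BsaI/T4 ligase, 1 h, 37 °C), PCR-amplified and sequenced on an Illumina NextSeq500. Binding signal is each hexamer's read frequency for a factor divided by its frequency for the tag-only sample.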
# ETV5 = ETV5 (Homo sapiens, UniProt P41161 1-510); settings: protein: recombinant; tags: N-terminal GST; dsDNA, one strand shown
# Outline: as §1
# HSF1 = HSF1 (Homo sapiens, UniProt Q00613 1-529); settings: protein: recombinant; tags: N-terminal GST; chain copies: 3; dsDNA, one strand shown
# Outline: as §1
# SPIC = biological target: T2, SPIC (Homo sapiens, UniProt Q8N5J4 1-248); settings: protein: recombinant; tags: N-terminal GST; dsDNA, one strand shown
# T2 sequence: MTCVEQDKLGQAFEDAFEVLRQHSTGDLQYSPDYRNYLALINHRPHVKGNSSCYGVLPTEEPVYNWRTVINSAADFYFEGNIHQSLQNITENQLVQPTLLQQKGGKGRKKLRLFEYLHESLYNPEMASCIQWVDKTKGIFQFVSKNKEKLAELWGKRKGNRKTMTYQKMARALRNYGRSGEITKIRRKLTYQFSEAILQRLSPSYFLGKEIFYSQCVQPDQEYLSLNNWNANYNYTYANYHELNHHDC
# Outline: as §1
# ELF4 = ELF4 (Homo sapiens, UniProt Q99607 1-663); settings: protein: recombinant; tags: N-terminal GST; dsDNA, one strand shown
# Outline: as §1
# ELK4 = biological target: T3, ELK4 (Homo sapiens, UniProt P28324-2 1-405); settings: protein: recombinant; tags: N-terminal GST; dsDNA, one strand shown
# T3 sequence: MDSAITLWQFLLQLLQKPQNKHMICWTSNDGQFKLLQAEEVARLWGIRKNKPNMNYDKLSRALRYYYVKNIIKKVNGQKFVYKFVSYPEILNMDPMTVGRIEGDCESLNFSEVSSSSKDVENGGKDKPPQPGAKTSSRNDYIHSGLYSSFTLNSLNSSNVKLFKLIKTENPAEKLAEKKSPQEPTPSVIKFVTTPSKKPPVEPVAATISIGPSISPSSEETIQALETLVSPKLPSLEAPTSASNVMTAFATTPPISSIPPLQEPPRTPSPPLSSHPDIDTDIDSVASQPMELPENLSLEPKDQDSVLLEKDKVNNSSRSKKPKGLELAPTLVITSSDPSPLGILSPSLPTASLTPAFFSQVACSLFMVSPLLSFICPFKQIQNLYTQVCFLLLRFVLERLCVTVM
# Outline: as §1
# ETV2 = biological target: T4, ETV2 (Homo sapiens, UniProt O00321 1-342); settings: protein: recombinant; tags: N-terminal GST; dsDNA, one strand shown
# T4 sequence: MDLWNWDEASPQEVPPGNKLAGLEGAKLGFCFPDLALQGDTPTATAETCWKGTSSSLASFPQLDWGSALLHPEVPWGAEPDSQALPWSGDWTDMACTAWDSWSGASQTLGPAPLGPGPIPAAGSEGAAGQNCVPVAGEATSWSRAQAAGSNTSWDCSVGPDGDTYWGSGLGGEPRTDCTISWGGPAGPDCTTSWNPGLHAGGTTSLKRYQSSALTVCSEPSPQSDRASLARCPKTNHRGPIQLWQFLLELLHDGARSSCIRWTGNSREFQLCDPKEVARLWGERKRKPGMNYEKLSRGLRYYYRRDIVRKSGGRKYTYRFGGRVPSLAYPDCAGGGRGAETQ
# Outline: as §1
# ELF3 = biological target: T5, ELF3 (Homo sapiens, UniProt P78545 1-371); settings: protein: recombinant; tags: N-terminal GST; dsDNA, one strand shown
# T5 sequence: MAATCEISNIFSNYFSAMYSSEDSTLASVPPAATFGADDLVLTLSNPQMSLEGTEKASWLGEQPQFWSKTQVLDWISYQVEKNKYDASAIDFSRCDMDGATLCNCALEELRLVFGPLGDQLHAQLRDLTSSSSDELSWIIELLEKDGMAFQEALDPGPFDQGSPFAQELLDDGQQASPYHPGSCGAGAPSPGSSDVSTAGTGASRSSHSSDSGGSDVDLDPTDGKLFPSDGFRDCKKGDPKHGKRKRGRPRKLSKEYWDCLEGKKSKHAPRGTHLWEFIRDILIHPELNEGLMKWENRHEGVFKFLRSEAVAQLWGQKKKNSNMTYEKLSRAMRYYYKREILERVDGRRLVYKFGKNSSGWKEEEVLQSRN
# Outline: as §1
# CRX = CRX (Homo sapiens, UniProt O43186 1-299); settings: protein: recombinant; tags: N-terminal GST; dsDNA, one strand shown
# Outline: as §1
# ETV1 = ETV1 (Homo sapiens, UniProt P50549 1-477); settings: protein: recombinant; tags: N-terminal GST; dsDNA, one strand shown
# Outline: as §1
# ERF = biological target: T6, ERF (Homo sapiens, UniProt P50548 1-548); settings: protein: recombinant; tags: N-terminal GST; dsDNA, one strand shown
# T6 sequence: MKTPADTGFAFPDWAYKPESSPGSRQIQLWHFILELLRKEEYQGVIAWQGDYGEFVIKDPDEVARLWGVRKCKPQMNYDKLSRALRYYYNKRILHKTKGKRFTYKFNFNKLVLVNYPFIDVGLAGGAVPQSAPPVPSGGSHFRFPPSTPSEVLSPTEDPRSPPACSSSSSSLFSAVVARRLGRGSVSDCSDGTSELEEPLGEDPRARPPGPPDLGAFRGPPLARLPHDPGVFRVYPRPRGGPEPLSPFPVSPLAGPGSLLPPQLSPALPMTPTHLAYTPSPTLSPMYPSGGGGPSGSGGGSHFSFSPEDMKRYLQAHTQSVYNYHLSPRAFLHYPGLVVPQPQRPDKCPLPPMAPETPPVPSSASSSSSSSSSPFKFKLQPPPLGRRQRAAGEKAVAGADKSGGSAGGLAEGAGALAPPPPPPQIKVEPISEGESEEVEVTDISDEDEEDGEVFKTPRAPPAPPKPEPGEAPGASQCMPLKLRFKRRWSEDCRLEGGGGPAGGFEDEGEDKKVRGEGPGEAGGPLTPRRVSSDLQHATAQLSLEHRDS
# Outline: as §1
# ETV3L = biological target: T7, ETV3L (Homo sapiens, UniProt Q6ZN32 1-361); settings: protein: recombinant; tags: N-terminal GST; dsDNA, one strand shown
# T7 sequence: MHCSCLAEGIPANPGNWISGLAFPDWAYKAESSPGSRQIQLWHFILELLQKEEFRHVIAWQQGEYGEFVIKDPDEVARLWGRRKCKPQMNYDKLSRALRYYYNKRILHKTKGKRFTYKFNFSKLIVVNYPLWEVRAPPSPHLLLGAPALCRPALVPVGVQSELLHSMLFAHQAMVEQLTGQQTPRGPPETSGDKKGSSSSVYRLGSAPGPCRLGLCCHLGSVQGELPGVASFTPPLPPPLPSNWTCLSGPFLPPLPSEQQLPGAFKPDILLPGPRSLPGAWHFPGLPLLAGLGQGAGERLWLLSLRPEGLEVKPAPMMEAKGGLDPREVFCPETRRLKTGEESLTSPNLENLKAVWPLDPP
# Outline: as §1
# ETS2 = biological target: T8, ETS2 (Homo sapiens, UniProt P15036 1-469); settings: protein: recombinant; tags: N-terminal GST; dsDNA, one strand shown
# T8 sequence: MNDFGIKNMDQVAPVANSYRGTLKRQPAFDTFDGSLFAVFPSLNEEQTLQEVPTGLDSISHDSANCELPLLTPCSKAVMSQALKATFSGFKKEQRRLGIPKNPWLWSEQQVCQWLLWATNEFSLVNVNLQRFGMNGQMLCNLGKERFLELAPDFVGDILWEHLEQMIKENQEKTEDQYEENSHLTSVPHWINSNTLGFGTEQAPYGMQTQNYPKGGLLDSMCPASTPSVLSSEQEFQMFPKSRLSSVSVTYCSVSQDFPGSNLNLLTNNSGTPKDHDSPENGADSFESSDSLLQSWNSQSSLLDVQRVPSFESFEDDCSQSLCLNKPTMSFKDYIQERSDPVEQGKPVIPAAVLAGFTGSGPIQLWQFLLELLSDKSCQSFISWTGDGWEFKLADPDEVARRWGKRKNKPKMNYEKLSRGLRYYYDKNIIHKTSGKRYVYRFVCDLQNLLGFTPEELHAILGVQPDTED
# Outline: as §1
# SPDEF = biological target: T9, SPDEF (Homo sapiens, UniProt O95238 1-335); settings: protein: recombinant; tags: N-terminal GST; dsDNA, one strand shown
# T9 sequence: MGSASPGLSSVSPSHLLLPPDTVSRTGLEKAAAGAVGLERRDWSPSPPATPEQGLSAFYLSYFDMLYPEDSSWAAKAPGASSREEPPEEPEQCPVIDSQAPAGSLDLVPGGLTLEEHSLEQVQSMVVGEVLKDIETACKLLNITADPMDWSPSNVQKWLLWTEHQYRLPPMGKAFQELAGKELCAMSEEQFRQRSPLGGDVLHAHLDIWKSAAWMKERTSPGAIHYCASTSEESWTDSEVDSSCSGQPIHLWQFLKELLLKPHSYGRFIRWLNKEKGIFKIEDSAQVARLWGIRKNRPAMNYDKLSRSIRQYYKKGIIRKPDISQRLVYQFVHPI
# Outline: as §1
# ETV7 = biological target: T10, ETV7 (Homo sapiens, UniProt Q9Y603 1-341); settings: protein: recombinant; tags: N-terminal GST; dsDNA, one strand shown
# T10 sequence: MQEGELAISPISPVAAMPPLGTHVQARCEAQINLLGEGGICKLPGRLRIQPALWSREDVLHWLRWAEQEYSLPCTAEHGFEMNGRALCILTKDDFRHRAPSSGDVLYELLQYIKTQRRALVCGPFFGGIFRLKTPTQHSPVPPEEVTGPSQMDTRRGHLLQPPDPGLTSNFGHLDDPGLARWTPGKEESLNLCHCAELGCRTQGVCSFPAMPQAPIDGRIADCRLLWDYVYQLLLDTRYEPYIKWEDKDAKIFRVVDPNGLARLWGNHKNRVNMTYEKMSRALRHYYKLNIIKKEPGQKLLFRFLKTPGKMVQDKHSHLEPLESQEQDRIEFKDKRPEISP
# Outline: as §1
# ELF5 = biological target: T11, ELF5 (Homo sapiens, UniProt Q9UKW6-2 1-255); settings: protein: recombinant; tags: N-terminal GST; dsDNA, one strand shown
# T11 sequence: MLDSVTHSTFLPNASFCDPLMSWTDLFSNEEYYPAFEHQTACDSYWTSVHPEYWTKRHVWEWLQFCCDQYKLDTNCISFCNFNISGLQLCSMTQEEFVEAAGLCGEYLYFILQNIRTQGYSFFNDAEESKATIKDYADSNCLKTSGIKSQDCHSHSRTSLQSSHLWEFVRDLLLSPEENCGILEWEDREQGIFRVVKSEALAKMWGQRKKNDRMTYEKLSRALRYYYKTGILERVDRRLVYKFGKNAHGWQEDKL
# Outline: as §1
# ETV3 = biological target: T12, ETV3 (Homo sapiens, UniProt P41162-2 1-143); settings: protein: recombinant; tags: N-terminal GST; dsDNA, one strand shown
# T12 sequence: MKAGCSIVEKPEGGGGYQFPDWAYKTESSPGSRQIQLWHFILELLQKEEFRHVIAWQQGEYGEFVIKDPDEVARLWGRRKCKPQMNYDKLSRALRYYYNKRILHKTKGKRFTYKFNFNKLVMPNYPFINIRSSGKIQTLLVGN
# Outline: as §1
# ETV6 = ETV6 (Homo sapiens, UniProt P41212 1-452); settings: protein: recombinant; tags: N-terminal GST; dsDNA, one strand shown
# Outline: as §1
# CRX, sequence (O43186 whole entry): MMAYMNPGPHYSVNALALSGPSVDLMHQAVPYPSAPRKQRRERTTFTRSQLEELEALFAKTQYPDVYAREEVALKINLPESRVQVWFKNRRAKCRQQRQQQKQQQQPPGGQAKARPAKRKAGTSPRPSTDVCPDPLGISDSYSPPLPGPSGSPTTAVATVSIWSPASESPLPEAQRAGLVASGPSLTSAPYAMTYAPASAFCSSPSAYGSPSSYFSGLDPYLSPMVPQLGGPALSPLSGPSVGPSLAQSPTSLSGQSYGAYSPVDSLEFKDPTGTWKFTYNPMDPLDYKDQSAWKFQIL
# ETV1, sequence (P50549 whole entry): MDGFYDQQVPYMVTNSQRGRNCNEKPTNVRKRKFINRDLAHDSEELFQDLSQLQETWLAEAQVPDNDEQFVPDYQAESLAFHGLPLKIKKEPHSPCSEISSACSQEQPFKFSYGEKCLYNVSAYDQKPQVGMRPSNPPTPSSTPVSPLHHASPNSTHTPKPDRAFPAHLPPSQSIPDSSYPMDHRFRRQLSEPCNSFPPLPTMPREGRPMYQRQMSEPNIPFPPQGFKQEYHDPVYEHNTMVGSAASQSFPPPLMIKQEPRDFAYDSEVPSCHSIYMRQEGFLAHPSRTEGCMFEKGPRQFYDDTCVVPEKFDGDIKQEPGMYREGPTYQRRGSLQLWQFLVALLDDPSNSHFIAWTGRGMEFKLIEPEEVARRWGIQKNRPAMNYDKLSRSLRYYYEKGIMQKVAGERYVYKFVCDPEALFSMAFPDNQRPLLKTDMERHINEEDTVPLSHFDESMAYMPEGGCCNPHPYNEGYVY
# HSF1, sequence (Q00613 whole entry): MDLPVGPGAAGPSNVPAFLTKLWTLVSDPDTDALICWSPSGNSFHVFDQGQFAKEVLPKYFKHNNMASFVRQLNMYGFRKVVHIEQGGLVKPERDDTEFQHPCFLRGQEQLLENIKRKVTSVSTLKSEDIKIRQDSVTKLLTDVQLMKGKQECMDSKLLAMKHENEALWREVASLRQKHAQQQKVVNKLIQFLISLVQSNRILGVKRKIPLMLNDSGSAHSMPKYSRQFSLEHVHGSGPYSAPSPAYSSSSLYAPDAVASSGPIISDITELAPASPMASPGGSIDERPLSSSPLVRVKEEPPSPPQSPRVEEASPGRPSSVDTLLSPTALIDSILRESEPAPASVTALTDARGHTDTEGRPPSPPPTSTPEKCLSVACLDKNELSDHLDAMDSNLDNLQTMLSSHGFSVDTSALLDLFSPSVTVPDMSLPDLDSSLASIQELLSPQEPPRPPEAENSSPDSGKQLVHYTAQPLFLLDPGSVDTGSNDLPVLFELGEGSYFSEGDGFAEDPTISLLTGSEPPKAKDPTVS
# ELF4, sequence (Q99607 whole entry): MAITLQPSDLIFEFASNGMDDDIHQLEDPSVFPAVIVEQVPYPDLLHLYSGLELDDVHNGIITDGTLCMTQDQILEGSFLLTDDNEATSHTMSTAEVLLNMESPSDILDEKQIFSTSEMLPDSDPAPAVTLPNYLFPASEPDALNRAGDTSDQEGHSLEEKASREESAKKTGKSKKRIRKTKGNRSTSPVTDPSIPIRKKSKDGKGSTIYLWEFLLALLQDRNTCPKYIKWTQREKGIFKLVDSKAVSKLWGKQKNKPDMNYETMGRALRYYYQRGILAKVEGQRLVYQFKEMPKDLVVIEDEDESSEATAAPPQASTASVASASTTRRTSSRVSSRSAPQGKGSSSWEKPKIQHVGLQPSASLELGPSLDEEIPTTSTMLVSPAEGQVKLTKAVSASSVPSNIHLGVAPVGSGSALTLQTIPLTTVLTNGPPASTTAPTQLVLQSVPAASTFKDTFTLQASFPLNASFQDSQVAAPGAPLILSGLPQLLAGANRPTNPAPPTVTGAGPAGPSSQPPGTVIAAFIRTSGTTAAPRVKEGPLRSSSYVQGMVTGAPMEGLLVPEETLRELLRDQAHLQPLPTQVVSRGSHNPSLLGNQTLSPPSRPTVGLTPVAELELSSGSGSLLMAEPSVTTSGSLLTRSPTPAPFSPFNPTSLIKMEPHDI
# ETV6, sequence (P41212 whole entry): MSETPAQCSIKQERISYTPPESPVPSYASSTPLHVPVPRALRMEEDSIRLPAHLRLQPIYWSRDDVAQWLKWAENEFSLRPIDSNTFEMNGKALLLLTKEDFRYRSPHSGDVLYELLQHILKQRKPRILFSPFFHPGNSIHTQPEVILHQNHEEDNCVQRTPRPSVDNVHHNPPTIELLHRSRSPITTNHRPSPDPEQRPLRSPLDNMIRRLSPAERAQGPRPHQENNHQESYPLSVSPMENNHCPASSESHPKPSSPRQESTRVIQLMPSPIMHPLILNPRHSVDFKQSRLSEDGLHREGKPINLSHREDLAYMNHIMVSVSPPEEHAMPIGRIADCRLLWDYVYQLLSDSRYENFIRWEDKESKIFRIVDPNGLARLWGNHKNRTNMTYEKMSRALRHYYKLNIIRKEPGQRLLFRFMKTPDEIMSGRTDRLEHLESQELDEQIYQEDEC
# ETV5, sequence (P41161 whole entry): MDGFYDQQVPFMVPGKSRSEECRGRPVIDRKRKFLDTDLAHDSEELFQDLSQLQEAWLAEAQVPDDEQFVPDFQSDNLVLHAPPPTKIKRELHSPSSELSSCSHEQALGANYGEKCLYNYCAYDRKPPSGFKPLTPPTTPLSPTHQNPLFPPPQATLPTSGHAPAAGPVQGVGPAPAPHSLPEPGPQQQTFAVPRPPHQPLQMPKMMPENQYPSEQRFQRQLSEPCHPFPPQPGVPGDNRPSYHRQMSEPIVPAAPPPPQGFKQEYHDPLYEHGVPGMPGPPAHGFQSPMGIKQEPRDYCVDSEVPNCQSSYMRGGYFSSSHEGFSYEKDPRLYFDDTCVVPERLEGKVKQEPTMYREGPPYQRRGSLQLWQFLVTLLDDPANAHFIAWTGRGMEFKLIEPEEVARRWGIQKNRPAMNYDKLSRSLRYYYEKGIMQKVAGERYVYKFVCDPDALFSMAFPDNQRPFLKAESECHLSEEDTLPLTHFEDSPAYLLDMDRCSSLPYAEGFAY
sequence,measurement,setting,value
TTACTG,binding signal,FEV,"1.04 fold enrichment (6-mer frequency, TF over GST control)"
same,binding signal,ETV5,"1.15 fold enrichment (6-mer frequency, TF over GST control)"
same,binding signal,HSF1,"1.52 fold enrichment (6-mer frequency, TF over GST control)"
same,binding signal,SPIC,"1.18 fold enrichment (6-mer frequency, TF over GST control)"
same,binding signal,ELF4,"1.11 fold enrichment (6-mer frequency, TF over GST control)"
same,binding signal,ELK4,"1.16 fold enrichment (6-mer frequency, TF over GST control)"
same,binding signal,ETV2,"1.12 fold enrichment (6-mer frequency, TF over GST control)"
same,binding signal,ELF3,"1.21 fold enrichment (6-mer frequency, TF over GST control)"
same,binding signal,CRX,"1.84 fold enrichment (6-mer frequency, TF over GST control)"
same,binding signal,ETV1,"1.01 fold enrichment (6-mer frequency, TF over GST control)"
same,binding signal,ERF,"1.2 fold enrichment (6-mer frequency, TF over GST control)"
same,binding signal,ETV3L,"1.04 fold enrichment (6-mer frequency, TF over GST control)"
same,binding signal,ETS2,"1.09 fold enrichment (6-mer frequency, TF over GST control)"
same,binding signal,SPDEF,"1.07 fold enrichment (6-mer frequency, TF over GST control)"
same,binding signal,ETV7,"1.14 fold enrichment (6-mer frequency, TF over GST control)"
same,binding signal,ELF5,"1.02 fold enrichment (6-mer frequency, TF over GST control)"
same,binding signal,ETV3,"1.21 fold enrichment (6-mer frequency, TF over GST control)"
same,binding signal,ETV6,"1.17 fold enrichment (6-mer frequency, TF over GST control)"
